Data reported in PubChem BioAssay (Tox21).
A number with no mark means an inactive call. Records with an inconclusive call do not appear. Entries that show only a call come without a potency. Activity calls are given as the source filed them. Unless noted, calls follow the shape of the dose curve; as a rule, active = well fitted curve in the direction sought with a large enough effect in the repeat runs; inconclusive = weak or mixed curves; inactive = no such curve, though single readings can be large; an effect the other way counts as inactive or inconclusive.

Assays:
[1] = molecular target: Thyrotropin receptor (Homo sapiens) (UniProt P16473); assay: qHTS assay to identify small molecule agonists of the thyroid stimulating hormone receptor (TSHR) signaling pathway (AID 1224843; calls by dose curve; also: nearly all actives have a fitted effect of over 45% in size)
Outline: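 Steps: seed 800 TSHR-HEK293 cells per well; add test compound and hold 30 min at ambient temperature; dispense cAMP-d2 then anti-cAMP cryptate; incubate 1 h at ambient; measure fluorescence intensity.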

[2] = qHTS assay to identify small molecule agonists of H2AX (AID 1224845; active = well fitted activation curve with a large enough effect in the signal ratio in the repeat runs, not every such curve was filed as active; the % refers to the signal ratio)
Outline: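 Wild-type CHO-K1 cells, plated overnight, exposed 3hr at 37C to 15 concentrations (0.76% DMSO final). Lysed, then HTRF anti-pH2AX (S139) cryptate and anti-H2AX-d2 antibodies, 24 hr room temperature; 665/620 nm emission read.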

[3] = qHTS assay to identify small molecule agonists of the hypoxia (HIF-1) signaling pathway (AID 1224846; active = well fitted activation curve with a large enough effect in the signal ratio in the repeat runs, not every such curve was filed as active; the % refers to the signal ratio)
Outline: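 Measured by blue/green FRET after loading CCF4-AM: beta-lactamase expressed from a hypoxia response element in ME-180 cells. Test agents were delivered in DMSO and left 17 hrs; cells had been plated 5 hrs earlier in low-serum (0.5% dialyzed FBS) medium.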

[4] = qHTS assay to identify small molecule agonists of H2AX - cell viability counter screen (AID 1224847; calls by dose curve; also: top concentration of the series differs between compounds; nearly all actives have a fitted effect of over 30% in size)
Outline: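 Counter-screen for viability: CellTiter-Glo ATP luminescence read after 3 h compound treatment (15-point titration, 0.76% DMSO final) of CHO-K1 cells at 37C, with 30 min room-temperature reagent incubation.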

[5] = qHTS assay to identify small molecule agonists of the estrogen related receptor (ERR) signaling pathway from Tox21 library (AID 1224849; calls by dose curve; also: nearly all actives have a fitted effect of over 15% in size); conditions: ERR reporter cell line, ONE-Glo luciferase, 18 h; at 92.4 µM (top of the series) unless noted
Outline: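 We plated ERR reporter cells, waited 6 h, added compounds in DMSO by pin tool and incubated them 18 h at 37 C. ONE-Glo was then added and luminescence read after 30 min.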

[6] = qHTS RealTime-Glo MT Cell Viability Assay in HepG2 cells - 24 hour (AID 1224867); also: nearly all actives have a fitted effect of over 50% in size
Outline: (§1)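 Tox21 10K library screened in qHTS format on HepG2 cells carrying RealTime-Glo reagents. Compounds were added after a 5 h preincubation, and the luminescent signal from continuous culture was measured repeatedly during 40 h treatment.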

[7] = A CellTox Green Cytotoxicity Assay to monitor cytotoxicity in HEK293 cells - 0 hour (AID 1224869); also: nearly all actives have a fitted effect of over 50% in size
Outline: (§2)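 Each value comes from one timepoint of a single continuous run in which HEK293 cells with CellTox Green were exposed to compound for up to 40 h at 37 C, dye fluorescence rising with cell death.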

[8] = qHTS RealTime-Glo MT Cell Viability Assay in HepG2 cells - 40 hour (AID 1224870); also: nearly all actives have a fitted effect of over 50% in size
Outline: (§3)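 HepG2 cells (600/well) mixed with RealTime-Glo MT reagent, settled 5 h at 37 C/5% CO2 before compound addition. Nonlytic NanoLuc luminescence from viable-cell prosubstrate reduction read repeatedly during 40 h treatment at 37 C.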

[9] = A CellTox Green Cytotoxicity Assay to monitor cytotoxicity in HEK293 cells - 40 hour (AID 1224871); also: nearly all actives have a fitted effect of over 45% in size
Outline: as §2

[10] = qHTS RealTime-Glo MT Cell Viability Assay in HEK293 cells - 16 hour (AID 1224872); also: top concentration of the series differs between compounds; nearly all actives have a fitted effect of over 50% in size
Outline: (§4)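 Luminescence generated by NanoLuc from substrate produced by living HEK293 cells served as the viability signal. Each value reflects the reading at its stated time point during continuous 40 h compound exposure at 37 C.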

[11] = qHTS RealTime-Glo MT Cell Viability Assay in HepG2 cells - 8 hour (AID 1224873); also: nearly all actives have a fitted effect of over 55% in size
Outline: as §3

[12] = qHTS RealTime-Glo MT Cell Viability Assay in HEK293 cells - 40 hour (AID 1224874); conditions: RealTime-Glo luminescence; max response: active compounds read low; also: nearly all actives have a fitted effect of over 50% in size
Outline: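 qHTS format; HEK293 cells with NanoLuc/prosubstrate reagent, 37 C/5% CO2 for 5 h pre-dosing; compounds 23 nL in DMSO; luminescence at each time point reflects viable cells.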

[13] = A CellTox Green Cytotoxicity Assay to monitor cytotoxicity in HEK293 cells - 24 hour (AID 1224875); also: nearly all actives have a fitted effect of over 45% in size
Outline: as §2

[14] = A CellTox Green Cytotoxicity Assay to monitor cytotoxicity in HepG2 cells - 16 hour (AID 1224876); also: nearly all actives have a fitted effect of over 45% in size
Outline: (§5)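 Continuous culture of HepG2 cells with a membrane-impermeant DNA dye; rising fluorescence marks dead cells. Compound exposure lasted up to 40 h at 37 C, with reads every 8 h from 0 h.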

[15] = qHTS RealTime-Glo MT Cell Viability Assay in HepG2 cells - 32 hour (AID 1224877); also: nearly all actives have a fitted effect of over 55% in size
Outline: as §1

[16] = A CellTox Green Cytotoxicity Assay to monitor cytotoxicity in HepG2 cells - 40 hour (AID 1224879); also: nearly all actives have a fitted effect of over 40% in size; also: potency is read from the fitted curve at half-maximal effect
Outline: as §5

[17] = A CellTox Green Cytotoxicity Assay to monitor cytotoxicity in HepG2 cells - 24 hour (AID 1224878); also: nearly all actives have a fitted effect of over 45% in size
Outline: as §5

[18] = qHTS RealTime-Glo MT Cell Viability Assay in HEK293 cells - 32 hour (AID 1224868)
Outline: as §4

[19] = qHTS assay to identify small molecule agonists of the hypoxia (HIF-1) signaling pathway - cell viability counter screen (AID 1224844; calls by dose curve; also: nearly all actives have a fitted effect of over 50% in size)
Outline: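 Luminescent ATP content (CellTiter-Glo, 30 min, room temperature) served as the viability measure in HRE-bla ME-180 cells exposed to compounds for 17 hrs in low-serum medium (0.5% dialyzed FBS).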

[20] = qHTS assay to identify small molecule antagonists of the estrogen related receptor (ERR) signaling pathway from Tox21 library (AID 1224848); also: nearly all actives have a fitted effect of over 50% in size
Outline: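 Luminescent reporter read-out (ONE-Glo) from NTP's ERR cell line after 18 h treatment at 37 C with DMSO-dissolved Tox21 compounds; cells pre-plated 6 h beforehand at 2,000 per well.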

Thyrotropin receptor (Homo sapiens), sequence (P16473 whole entry, looked up): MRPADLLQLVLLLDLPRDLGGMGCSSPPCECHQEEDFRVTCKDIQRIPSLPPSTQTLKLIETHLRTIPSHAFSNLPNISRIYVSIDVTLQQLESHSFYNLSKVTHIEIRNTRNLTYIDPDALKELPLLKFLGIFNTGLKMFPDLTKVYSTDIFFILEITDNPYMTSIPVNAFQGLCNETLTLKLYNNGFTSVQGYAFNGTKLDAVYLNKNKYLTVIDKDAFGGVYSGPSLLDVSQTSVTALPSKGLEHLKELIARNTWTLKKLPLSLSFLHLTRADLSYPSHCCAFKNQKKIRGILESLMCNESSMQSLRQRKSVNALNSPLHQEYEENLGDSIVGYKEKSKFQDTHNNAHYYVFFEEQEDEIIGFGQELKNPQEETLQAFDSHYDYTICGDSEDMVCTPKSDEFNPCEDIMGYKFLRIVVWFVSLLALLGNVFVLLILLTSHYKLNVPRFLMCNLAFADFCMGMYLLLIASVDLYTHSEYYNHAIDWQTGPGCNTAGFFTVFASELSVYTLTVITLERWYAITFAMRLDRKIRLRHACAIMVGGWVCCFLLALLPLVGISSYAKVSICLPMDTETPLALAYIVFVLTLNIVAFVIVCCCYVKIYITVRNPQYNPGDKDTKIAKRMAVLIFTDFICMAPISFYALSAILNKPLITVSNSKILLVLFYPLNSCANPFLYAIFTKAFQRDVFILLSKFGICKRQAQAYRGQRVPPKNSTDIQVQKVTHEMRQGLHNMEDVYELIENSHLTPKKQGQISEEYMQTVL

Row | Structure (SMILES) | Potency [1] | outcome [2] | outcome [3] | Potency [4] | activity change, positive = activation [5] | outcome [6] | outcome [7] | outcome [8] | Potency [9] | Potency [10] | outcome [11] | max response [12] [%] | outcome [13] | outcome [14] | outcome [15] | Potency [16] | outcome [17] | Potency [18] | outcome [19] | Potency [20]
1 | BrCc1cccc(Oc2ccccc2)c1 | inactive | inactive | inactive | inactive | 0.526% | inactive | inactive | inactive | inactive | inactive | inactive | -9.91 | inactive | inactive | inactive |  |  |  |  | 
2 | Cc1ccccc1C(=O)Nc1ccc(C(=O)N2CCCC(N(C)C)c3ccccc32)cc1 (stereo not drawn) | inactive | inactive | inactive | inactive |  | inactive | inactive | inactive | inactive | inactive | inactive |  | inactive | inactive | inactive | 6.74 µM (active) |  |  |  | 
3 | CCCN1C[C@H](CSC)C[C@@H]2c3cccc4[nH]cc(c34)C[C@H]21 | inactive |  |  | inactive |  | inactive | inactive | inactive | inactive | inactive | inactive | -0.0801 | inactive | inactive |  | inactive | inactive |  |  | 
4 | CCOC(=O)[C@H](CCc1ccccc1)N[C@@H](C)C(=O)N1C(=O)N(C)C[C@H]1C(=O)O | inactive | inactive | inactive | inactive |  | inactive | inactive | inactive | inactive |  | inactive | 1.75 | inactive |  | inactive |  | inactive | inactive |  | 
5 | CC1=CCC(C(C)C)=CC1 |  | inactive | inactive | inactive |  | inactive | inactive | inactive | inactive | inactive | inactive | -3.87 | inactive |  | inactive | inactive |  | inactive | inactive | 
6 | C=C(C)C(=O)OCC(C)(C)COC(=O)C(=C)C |  | inactive | inactive | inactive | 0.866% | inactive | inactive | inactive | inactive | inactive | inactive | 2.01 | inactive | inactive | inactive | inactive | inactive | inactive |  | inactive
7 | CC(C)C[C@H](NC(=O)CNC(=O)[C@H](Cc1ccc(O)cc1)NC(=O)[C@H](CO)NC(=O)[C@H](Cc1c[nH]c2ccccc12)NC(=O)[C@H](Cc1cnc[nH]1)NC(=O)[C@@H]1CCC(=O)N1)C(=O)N[C@@H](CCCN=C(N)N)C(=O)N1CCC[C@H]1C(=O)NCC(N)=O (stereo in doubt) |  | inactive | inactive | inactive |  | inactive | inactive |  | inactive | inactive | inactive | 12.8 | inactive | inactive | inactive | inactive | inactive | inactive | inactive | 
8 | CCC(C)(CCC(C)C)C(=O)O (stereo not drawn) |  | inactive | inactive | inactive | -1.46% | inactive | inactive | inactive | inactive | inactive | inactive | 2.99 | inactive | inactive | inactive | inactive | inactive | inactive | inactive | 
9 | CC(=O)Nc1ccc(S(=O)(=O)Cl)cc1 |  | inactive | inactive | inactive | -0.863% | inactive | inactive | inactive | inactive | inactive | inactive | -6.18 | inactive | inactive |  | inactive |  |  | inactive | 
10 | Nc1ccc2cc(S(=O)(=O)O)cc(O)c2c1 |  |  | inactive | inactive | 1.3% | inactive | inactive |  | inactive | inactive | inactive | 0.478 | inactive | inactive | inactive | inactive | inactive | inactive |  | inactive
11 | C=C(C)C(=O)OCc1ccccc1 |  | inactive | inactive | inactive | 1.9% | inactive | inactive | inactive | inactive |  | inactive | -7.63 | inactive | inactive | inactive | inactive | inactive |  | inactive | inactive
12 | CC(=O)c1ccc2c(c1)Cc1ccccc1-2 |  | inactive | inactive |  |  | inactive | inactive | inactive | inactive | inactive | inactive | -0.213 | inactive | inactive | inactive |  |  | inactive | inactive | 
13 | NCCS |  | inactive |  | inactive | -2.88% [at 42.5 µM] | inactive | inactive | inactive | inactive |  | inactive | 7.37 | inactive |  | inactive | inactive | inactive | inactive | inactive | inactive
14 | FC(F)(F)c1ccccc1-n1ccnc1 |  | inactive |  | inactive |  | inactive | inactive | inactive | inactive | inactive | inactive | -3.14 | inactive | inactive | inactive | inactive | inactive | inactive | inactive | 
15 | CCC(C=O)CC |  | inactive | inactive | inactive | 2.68% | inactive | inactive |  | inactive | inactive | inactive | -5.72 | inactive | inactive | inactive | inactive | inactive | inactive |  | inactive
16 | Nc1ccc(S(=O)(=O)Nc2ccc(Cl)nn2)cc1 |  | inactive |  | inactive | 4.62% [at 42.5 µM] | inactive | inactive | inactive | inactive | inactive | inactive | -0.389 | inactive | inactive | inactive |  | inactive | inactive | inactive | 
17 | C[C@@H]1O[C@@H](O[C@@H]2[C@@H](O)[C@H](OCCc3ccc(O)c(O)c3)O[C@H](CO[C@@H]3O[C@H](CO)[C@@H](O)[C@H](O)[C@H]3O)[C@H]2OC(=O)/C=C/c2ccc(O)c(O)c2)[C@H](O)[C@H](O)[C@H]1O |  |  | inactive | inactive |  | inactive | inactive |  | inactive |  | inactive | -18.6 | inactive | inactive | inactive |  | inactive |  | inactive | 
18 | N#Cc1ccc(C(=O)O)cc1 |  | inactive | inactive | inactive | 1.83% | inactive | inactive | inactive | inactive | inactive | inactive | 3.59 | inactive |  | inactive | inactive |  | inactive | inactive | inactive
19 | CCCOC(OCCC)OCCC |  | inactive | inactive | inactive | 4.24% | inactive | inactive | inactive | inactive | inactive | inactive | 6.14 | inactive |  | inactive | inactive | inactive | inactive | inactive | 
20 | O=S(=O)(O)c1cc(O)c2ccc(Nc3ccccc3)cc2c1 |  |  | inactive | inactive |  | inactive | inactive | inactive | inactive |  | inactive | 11.9 | inactive | inactive | inactive | inactive | inactive | inactive |  | 
21 | C[C@@H](Oc1ccc(CNC(=O)c2cccnc2Oc2ccc3c(c2)OCO3)c(F)c1)C(=O)O |  | inactive | inactive | inactive | 4.43% | inactive | inactive | inactive | inactive | inactive | inactive | 9.55 | inactive | inactive | inactive | inactive | inactive | inactive | inactive | 
